Paper PMC4336329 (PLoS ONE, 2015)
The whole screen tested about 310,000 compounds, of which about 2,200 (0.71%) showed an effect of 50% or more. The effect is printed as a negative number. For the sample, strong results were picked, then their nearest neighbours and some compounds at random.

molecular target: human ether-à-go-go-related gene (hERG) potassium channel (human, UniProt Q12809); experiment: primary screen, population patch clamp on CHO cells stably expressing hERG; higher = less effect of the substance
Sequence (Q12809 whole entry, looked up): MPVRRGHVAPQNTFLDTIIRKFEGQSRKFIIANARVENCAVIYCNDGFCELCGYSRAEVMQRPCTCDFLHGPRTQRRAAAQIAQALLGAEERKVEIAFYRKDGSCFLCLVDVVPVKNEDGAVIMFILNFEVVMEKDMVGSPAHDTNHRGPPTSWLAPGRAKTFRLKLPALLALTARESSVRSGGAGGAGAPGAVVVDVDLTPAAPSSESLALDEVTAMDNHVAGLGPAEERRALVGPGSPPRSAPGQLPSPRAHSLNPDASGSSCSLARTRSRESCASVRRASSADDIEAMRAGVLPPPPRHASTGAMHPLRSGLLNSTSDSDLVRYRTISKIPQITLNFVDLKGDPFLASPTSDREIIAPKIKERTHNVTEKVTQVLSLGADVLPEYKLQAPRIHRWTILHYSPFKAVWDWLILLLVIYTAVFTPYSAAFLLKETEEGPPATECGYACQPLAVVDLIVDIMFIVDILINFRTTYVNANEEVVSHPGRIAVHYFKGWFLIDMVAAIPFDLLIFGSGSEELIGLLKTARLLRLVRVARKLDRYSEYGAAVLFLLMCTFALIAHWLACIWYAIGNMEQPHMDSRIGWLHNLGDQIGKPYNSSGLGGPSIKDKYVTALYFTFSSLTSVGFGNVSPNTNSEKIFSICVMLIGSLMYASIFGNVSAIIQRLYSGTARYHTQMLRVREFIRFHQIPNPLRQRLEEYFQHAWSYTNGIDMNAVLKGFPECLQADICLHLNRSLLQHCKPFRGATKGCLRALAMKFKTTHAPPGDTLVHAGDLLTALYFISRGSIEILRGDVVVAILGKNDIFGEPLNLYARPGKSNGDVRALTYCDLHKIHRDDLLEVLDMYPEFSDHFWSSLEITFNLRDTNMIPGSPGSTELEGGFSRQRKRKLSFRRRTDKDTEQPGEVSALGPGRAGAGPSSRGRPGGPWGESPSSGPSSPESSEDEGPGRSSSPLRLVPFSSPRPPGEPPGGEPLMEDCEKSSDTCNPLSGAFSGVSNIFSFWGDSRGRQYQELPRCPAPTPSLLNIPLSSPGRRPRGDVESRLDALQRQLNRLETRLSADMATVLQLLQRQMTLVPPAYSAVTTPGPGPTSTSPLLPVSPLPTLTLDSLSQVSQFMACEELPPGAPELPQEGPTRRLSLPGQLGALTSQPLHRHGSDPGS

Structure (SMILES) | hERG current change (%, negative = inhibition) at 1uM [%]
S=C(NCc1ccncc1)Nc1ccccc1 | 7.34
O=C(Cn1c(C(=O)N2CCN(C3CCCC3)CC2)cc2sccc21)c1ccccc1 | -51
O=C(NCCCN1CCOCC1)c1sc2cc(Cl)ccc2c1Cl | 6.47
Cc1cc(C)c(C)c(C(=O)c2ccccc2C(=O)O)c1C | 6.64
OCC1(CCOc2ccccc2)CCN(Cc2cn[nH]c2-c2ccccc2)CC1 | -68.3
CC(C)C(NC(=O)C1CCCCC1)C(=O)N1CCN(c2ccc(F)cc2)CC1 (stereo not drawn) | -32.1
COc1ccc(NC(=O)CN2CCN(c3ccc(F)cc3)CC2)cc1 | 7.86
CC(C)C(NC(=O)c1ccccc1)c1nnc(SCC(=O)Nc2nccs2)n1C (stereo not drawn) | 15.7
CCN(CC1CCCO1)C(=O)c1cc(COc2ccccc2SC)on1 (stereo not drawn) | -58.9
CC(C)Oc1cccc(C(=O)C2CCCN(C(=O)CCc3cnn(C)c3)C2)c1 (stereo not drawn) | 10.7
c1cnc2ccc(C(c3nnnn3C3CCCCC3)N3CCCCC3)cc2c1 (stereo not drawn) | 1.89
COc1cccc(CN2CCN(C(=O)COc3ccc4ccccc4c3)CC2)c1 | 10.5
COc1ccc(C(=O)C2CCCN(Cc3cccn3-c3ccccn3)C2)cc1F (stereo not drawn) | -87.1
Cc1sc(-c2ccccn2)nc1OC(=O)c1ccc(F)cc1F | 16.2
CCCCn1c2c(c(=N)c3c1CCC3)CCC2.I | 5.32
CCC(=O)Nc1ccc(N2CCN(CC)CC2)c(Cl)c1 | 8.56
CC(C)=CCCC(C)CN1CCC(n2nccc2NC(=O)c2cccnc2)CC1 (stereo not drawn) | -5.79
Cc1ccc(CN2CCN(Cc3ccccn3)CC2CCO)cc1 (stereo not drawn) | -5.1
CCCCC(=O)Nc1cccc(NC(=O)c2cccnc2Cl)c1 | 6.85
O=c1[nH]c(CN2CCN(S(=O)(=O)/C=C/c3ccccc3)CC2)nc2ccccc12 | -18.2
CC(=O)Oc1ccc2c3c(c(=O)oc2c1C)CCCC3 | 15.5

Structure (SMILES) | hERG current change (%, negative = inhibition) at 1uM [%]
CN(C(=O)CSc1nc2cc(C(=O)O)ccc2c(=O)n1Cc1ccccc1)C1CCS(=O)(=O)C1 (stereo not drawn) | 17.6
Clc1ccc(SCCOCCN2CCCCC2)cc1.O=C(O)C(=O)O | -61.1
Cc1ccc(OC(=O)c2ccccc2C(=O)OCC(F)(F)C(F)F)cc1 | 14
CCOC(=O)c1sc(=S)n(-c2ccccc2)c1N(C(C)=O)C(C)=O | 15.5
COCCn1nnnc1C(c1ccccc1OC)N1CCN(c2ccccc2)CC1.Cl (stereo not drawn) | 6.17
Cc1ccccc1C(=O)NNC(=S)Nc1cccc(C(F)(F)F)c1 | 13.2
CCN(CC)S(=O)(=O)c1ccc(/C=C/C(=O)OCC(=O)NNC(=O)c2ccc(OC)cc2)cc1 | 9.94
COCCNC(=O)C(c1cccs1)N(C(=O)Cn1nnc2ccccc21)c1ccccc1 (stereo not drawn) | 2.32
COc1ccc(CN2CCC(CO)(CCOc3ccccc3)CC2)c(OC)c1C | -81.6
CNC(C)Cc1ccccc1Sc1ccc(O)cc1.Cl (stereo not drawn) | -21.1
CC1CN(C(=O)CCC(=O)NCCCN2CCC(Cc3ccccc3)CC2)c2cc(Cl)ccc2O1 (stereo not drawn) | -62.2
Cc1cccn2c(=O)c3cc(C(=O)NCC4CCCO4)c(=N)n(CCN4CCOCC4)c3nc12 (stereo not drawn) | -50.1
CC1CCCC(N2CCN(C(=O)c3ccc([N+](=O)[O-])cc3)CC2)C1.O=C(O)C(=O)O (stereo not drawn) | -67.3
Cl.N=c1n(CCN2CCCCC2)c2ccccc2n1CC(O)COc1ccccc1 (stereo not drawn) | -32.7
c1ccc(CSc2nnc3c(n2)OC(c2ccco2)Nc2ccccc2-3)cc1 (stereo not drawn) | 14.9
O=C(CCCSc1nc2ccccc2[nH]1)N1CCN(c2ccccc2)CC1 | -32.8
CCOc1ccc(NC(=O)CN(C)C(=O)CSCc2ccc(C)cc2)cc1OCC | -1.27
O=C(Cc1csc(-c2ccccc2)n1)NCc1ccc(F)cc1 | 4.14
FC(F)(F)c1ccc(-c2n[nH]c(=S)o2)nc1 | 9.8
CC1CN(CC(=O)NCc2ccccc2)CC(C)O1 (stereo not drawn) | 19.2
COc1ccc(NC(=O)C2CCN(C(=O)c3ccc(OC)cc3)CC2)cc1 | -69.6

Structure (SMILES) | hERG current change (%, negative = inhibition) at 1uM [%]
CCOC(=O)C1CCN(CC(O)COCc2ccccc2)CC1.O=C(O)C(=O)O (stereo not drawn) | 3.28
Cc1cccc2cc(C#N)c(NCCCn3ccnc3)nc12 | -11.1
O=[N+]([O-])c1nn(-c2ccccc2)n(O)c1=NC1CCN(Cc2ccccc2)CC1 | -16
COC(=O)CSc1nnc(CSc2nc(C)cc(C)n2)n1Cc1ccco1 | 11.5
COc1ccc(Cc2nnc(NC(=O)Nc3ccccc3F)s2)cc1 | 15.2
CC(C)(C)NC(=O)CSCc1ccc(Br)cc1 | 1.24
CCOc1ccc(OCC(=O)N2CCC3(CC2)CC(=O)c2ccccc2O3)cc1 | -56.8
CC(=O)Oc1c(C)c2c3c(c1OC(C)=O)[C@@H](C)CC[C@@H]3[C@@H](C)C[C@H]2C=C(C)C | 11.1
CC(C(=O)N1CCc2ccccc21)N1CCN(Cc2ccccc2)CC1 (stereo not drawn) | 4.18
Cc1cc(Br)cc2c1N(C)C(=O)C2(c1ccc(O)cc1)c1ccc(O)cc1 | 12
CCCCCn1c(=O)[nH]c2cc(C(=O)NCCN3CCOCC3)ccc2c1=O | 6.68
CCCCN(C)C(=O)c1cc2c(s1)-c1ccccc1S(=O)(=O)C2 | -6.69
Cc1onc(-c2ccccc2)c1C(=O)OCc1nnc(-c2ccc([N+](=O)[O-])cc2)o1 | -51.2
O=C(CN1CCC(C(=O)c2ccc(F)cc2)CC1)Nc1ccc(F)cc1 | -31.6
CN(CC(=O)N1CCCCCC1)S(=O)(=O)c1ccc(Br)cc1 | 0.738
CCC(C)(C)n1nnnc1C(c1ccc2ncccc2c1)N1CCN2CCCC2C1 (stereo not drawn) | 8.16
O=C(CCC(=O)OCc1cccc([N+](=O)[O-])c1)Nc1ccccc1Cl | 2.86
O=C(CN1CCN(C(=O)c2ccccc2)CC1)Nc1ccccc1 | 3.18
COc1cc2c(c(OC)c1OC)-c1c(cc3c(c1OC)OCO3)C[C@H](C)[C@@](C)(O)C2 | 17.5
COc1ccc(/C=C(\NC(=O)c2ccccc2)C(=O)N2CCN(C)CC2)cc1 | -75.2
Cn1c(CCN2CCCCC2)nc2cc([N+](=O)[O-])ccc21 | -54.8

Structure (SMILES) | hERG current change (%, negative = inhibition) at 1uM [%]
OC(COC(c1ccc(Cl)cc1)c1ccc(Cl)cc1)CN1CCCC1 (stereo not drawn) | -75.2
CN1CCN(CC(O)COC(c2ccc(Cl)cc2)c2ccc(Cl)cc2)CC1.Cl (stereo not drawn) | -47.8
Cc1nc2c(C(=O)N3CCCC3)cnn2c(C)c1Cc1c(F)cccc1Cl | -11.4
CCOc1ccc2nc(N3CCC(C(=O)N4CCN(C5CCCCC5)CC4)CC3)sc2c1 | -8.64
CC1(C)CC(=O)C(C(c2cccnc2)C2C(=O)CC(C)(C)CC2=O)C(=O)C1 | 2.02
CCOc1nc(S(=O)(=O)c2ccc(C)cc2)c(Cl)s1 | 7.74
CCN(CC)C(=O)C1CCN(Cc2ccc(OCc3ccccc3)cc2)CC1.O=C(O)C(=O)O | -13.3
Cc1ccc(OCC(O)CN2CCC(Cc3ccccc3)CC2)c(C)c1.Cl (stereo not drawn) | -49.9
CC(C)CNC(=O)CSc1nnc(-c2ccccn2)n1Cc1ccccc1 | 7.89
C/C(=N\OC(=O)c1ccc(Cl)cc1)c1nccs1 | 9.4
Cc1ccc(CN2C3CCCC2CC(NC(=O)c2ccc(C)cc2)C3)cc1 (stereo not drawn) | -77.3
COc1ccccc1N1CCN(Cc2ccc(F)cc2)CC1 | 6.42
O=S(=O)(Nc1ccc(N2CCOCC2)cc1)c1cc(Cl)ccc1Cl | 7.82
COc1cccc(C(=O)C2CCCN(Cc3ccccn3)C2)c1 (stereo not drawn) | -0.481
Cc1ccc(NC(=O)CCn2c(=S)oc3ccccc32)cc1 | 11
O=C(c1cc(F)ccc1F)N1CCC(N2CCC(C(=O)N3CCCC3)CC2)CC1 | 16.9
CC(NC(=O)Cc1ccccc1)c1cc2c(cc1Br)OCCCO2 (stereo not drawn) | 6.49
O=C(Nc1ccnn1C1CCN(Cc2cccnc2)CC1)c1ccccc1Cl | -11.5
Brc1cc2c(cc1Br)OCCOCCOCCO2 | 5.78
Cc1ccc(C(O)CN2C3=NCCCN3c3ccccc32)cc1.Cl (stereo not drawn) | -51.4
CCC(C)NC(=O)C(=O)NCc1ccncc1 (stereo not drawn) | 10.8
